Screening results as filed in PubChem BioAssay.
CHRM1 antagonist: human M1 muscarinic receptor antagonists, primary screen, CHO-K1 cells, Fluo-8 calcium fluorescence, 1536-well; Muscarinic acetylcholine receptor M1 (Homo sapiens), P11229; CHO-K1 hM1, ACh EC80 antagonist; inhibition, % at 3 µM; hit rate 1.3% among 360,000;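 active means percent inhibition above its own plate's cutoff, namely the mean of that plate's compound wells plus 3 SD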;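 further: peak over basal fluorescence ratio during 140 s after agonist addition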
Target sequence (P11229 whole entry, looked up): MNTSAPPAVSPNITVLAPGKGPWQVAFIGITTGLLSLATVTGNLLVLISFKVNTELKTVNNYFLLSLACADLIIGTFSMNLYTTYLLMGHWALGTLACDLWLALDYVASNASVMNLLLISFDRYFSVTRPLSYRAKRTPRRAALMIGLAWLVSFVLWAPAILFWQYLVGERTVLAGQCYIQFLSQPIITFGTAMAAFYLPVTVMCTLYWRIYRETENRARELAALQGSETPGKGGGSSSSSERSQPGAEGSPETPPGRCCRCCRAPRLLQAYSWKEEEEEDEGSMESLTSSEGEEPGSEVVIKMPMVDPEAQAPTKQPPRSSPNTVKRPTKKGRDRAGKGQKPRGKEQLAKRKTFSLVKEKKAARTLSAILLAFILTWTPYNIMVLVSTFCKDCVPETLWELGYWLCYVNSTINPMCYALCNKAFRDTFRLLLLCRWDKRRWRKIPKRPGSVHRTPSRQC
CHO-K1 Ca ag: counter-screen for M1 agonists: effect in parental CHO-K1 cells; Fluo-8 calcium fluorescence; scaled to maximal ATP response, vehicle zero; activation, % at 3 µM; hit rate 0.48% among 360,000; AID 602248, 2012; in the data active means activation above about 15%;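 further: untransfected CHO-K1 host cells lacking M1 receptor as counterscreen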
M1 PAM: human M1 muscarinic receptor positive allosteric modulators, primary screen, CHO-K1 cells, Fluo-8 calcium fluorescence, 1536-well; hit rate 0.088% among 360,000; Muscarinic acetylcholine receptor M1 (Homo sapiens), P11229; activation, % at 3 µM; CHO-K1 hM1, ACh EC20; 0% = ACh EC20, 100% = maximal ACh; in the data active means activation above about 19%, passing the limit was not always enough
CHRM1 agonist: human M1 muscarinic receptor agonists, primary screen, Fluo-8 calcium fluorescence, CHO-K1 cells, HTS; hit rate 0.33% among 360,000; activation, % at 3 µM; AID 588814, 2011; Muscarinic acetylcholine receptor M1 (Homo sapiens), P11229; CHO-K1 hM1, agonist mode; 0% DMSO, 100% acetylcholine EC100;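 active means activation above the run's mean compound activation plus 3 SD, cut at about 16% in these data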;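 further: peak over basal fluorescence ratio within a 140 s kinetic read after compound addition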
M1 PAM parental: nonselective calcium activators in parental CHO-K1 cells, primary screen, counter-screen for M1 PAM project, cell-based, Fluo-8 calcium fluorescence, full deck, 1536-well | ATP EC20; 0% at ATP EC20, 100% at ATP max | activation, % at 3 µM | hit rate 0.02% among 360,000 | AID 602247, 2012;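 active means activation above the run cutoff, the mean activation of all test compounds plus 3 SD, cut at about 40% in these data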;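 further: peak over basal fluorescence ratio in a 140 s read after ATP addition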
CHO-K1 Ca antag: counter-screen for M1 antagonists: effect in parental CHO-K1 cells; ATP-induced calcium, Fluo-8 fluorescence; inhibition, % at 3 µM; hit rate 0.6% among 360,000; AID 602250;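 active means inhibition above a per-plate cutoff, the plate's mean sample inhibition plus 3 SD, cut at about 24% in these data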
Numbers stand for hits; i = inactive; nt = no result given. Shown are actives, neighbours in structure and some others; about 2.3% of the full set was active somewhere.

SMILES	CHRM1 antagonist	CHO-K1 Ca ag	M1 PAM	CHRM1 agonist	M1 PAM parental	CHO-K1 Ca antag
CCOC(=O)c1[nH]ncc1CN1CCCC(C(=O)c2cccc(OC(C)C)c2)C1 (stereo not drawn)	i	i	i	i	i	i
COC(=O)c1ccc(CN2CCN(Cc3ccccc3)C(CCO)C2)cc1 (stereo not drawn)	i	i	i	i	i	i
CCN1CCN(CCNC(=O)c2ccc(/C=C3\Sc4ccccc4N(Cc4ccccc4F)C3=O)cc2)CC1	46.9	i	i	i	i	i
N#Cc1cc(N)ccc1-n1cccc1	i	i	i	i	i	i
CC(=O)N1CCCC(c2cc(C(=O)Nc3ccccc3)no2)C1 (stereo not drawn)	i	i	i	i	i	34.4
CCN(CC)c1ccc(C2CC(=O)NC3=C2C(=O)CC(C)(C)C3)cc1 (stereo not drawn)	26	i	i	i	i	i
C=C(C)CSc1nc2sc3c(c2c(=O)n1C1CCCCC1)CCN(C)C3	31	i	i	i	i	i
COC(=O)c1ccc(COC(=O)c2ccc(CS(=O)(=O)c3ccc(C)cc3)cc2)cc1	22	i	i	i	i	i
CCN1CCN(c2ccc(NC(=O)c3ccc(OC)c(S(=O)(=O)N4CCCC4)c3)cc2)CC1	i	i	i	i	i	i
CCOC(=O)CNC(=O)CSc1nnc(CCc2nc3ccccc3[nH]2)n1C	i	i	i	i	i	i
Brc1cccc(-c2cnc3n2CCCCC3)c1	48.3	i	i	i	i	i
COC(=O)c1ccc(OC)c(CSc2nnc(COc3ccc(Cl)cc3)o2)c1	i	i	i	i	i	24
CCCCNC(=O)C1(C)CCC(=O)N1C1CCN(Cc2ccccc2)CC1 (stereo not drawn)	i	i	i	i	i	i
CC(=O)N1CCN(CC(=O)Nc2cccc(S(=O)(=O)N3CCCCCC3)c2)CC1	i	i	i	i	i	26.6
CC1CCCN(CCCNC(=O)C2CCC(CNS(=O)(=O)c3cccc4nsnc34)CC2)C1 (stereo not drawn)	45	i	i	i	i	i
Cc1ccc(-n2nnnc2SCn2nnc3ccccc3c2=O)c(C)c1	i	i	i	i	i	24
CC(C)(C)OC(=O)[C@H](Cc1ccccc1)NC(=O)c1nc[nH]c1C(=O)NCC(=O)OCc1ccccc1	i	i	i	i	i	i
CCCCCCN[C@H]1CCC2C3CC=C4C[C@@H](O)CC[C@]4(C)C3CC[C@@]21C (stereo partly drawn)	89.6	i	i	i	i	i
O=C1NC[C@H](CCCCN2CCN(Cc3ccccc3)C(=O)C2=O)N(CCc2ccccc2)C1=O	nt	i	nt	nt	i	i
COCc1c(C(=O)OCC(=O)N2c3ccccc3NC(=O)C2(C)C)oc2ccccc12	i	i	i	i	i	30.0
O=S(CC(O)(c1ccccc1)c1ccccc1)CC(O)(c1ccccc1)c1ccccc1	i	i	i	i	i	i
CC1=C(Sc2ccccn2)C(=O)NC(C)(C)C1	i	i	i	i	i	27
CCO[C@H]1OC(C(=O)NCc2ccccc2)=C[C@@H](c2ccc(C(F)(F)F)cc2)[C@@H]1CCCO	i	i	i	i	i	i
C[C@H](NC(=O)c1nc[nH]c1C(=O)NCCCCCNC(=O)OC(C)(C)C)C(=O)OCc1ccccc1	45	i	i	i	i	i
O=C(Cn1cnc2ccccc21)Nc1ccc(C(=O)O)cc1	i	i	i	i	i	i
SMILES	CHRM1 antagonist	CHO-K1 Ca ag	M1 PAM	CHRM1 agonist	M1 PAM parental	CHO-K1 Ca antag
O=S(=O)(c1ccc(Cl)cc1)N1CCNCC1	i	i	i	i	i	i
Nc1ccccc1C(=O)NCC1(c2ccccc2)CCCC1	i	i	i	i	i	i
Cc1cc(OCCCn2ccnc2)cc(C(C)C)c1	i	i	i	i	i	i
Cc1ccccc1-c1csc(C(C)(O)c2ccc(F)c(F)c2)n1 (stereo not drawn)	i	i	i	i	i	i
COc1cc(NC(=O)c2cc3cccc(OC)c3o2)cc(C(=O)Nc2cccc(C(F)(F)F)c2)c1	i	i	i	i	i	i
COCCn1c(SCC(=O)NNC(=O)Cc2ccccc2)nc2ccccc2c1=O	i	i	i	i	i	25
COc1ccccc1NC(=O)CN1CCN(C2c3ccccc3-c3ccccc32)CC1	i	i	i	i	48	i
Cc1nc(-c2ccccn2)sc1C(=O)O	i	i	i	i	i	i
Nc1nc(-c2nc3ccccc3[nH]2)cs1	i	i	i	i	i	32
O=C(COc1ccc(Cl)cc1Cl)NC(=S)Nc1ccc(CN2CCOCC2)cc1	37	i	i	i	i	i
CN1CCC2(CC1)N=C(c1ccc(F)cc1)C(=S)N2C(=O)c1ccc(C(C)(C)C)cc1	48.8	i	i	i	i	i
Cc1sc2ncnc(N3CCC(C(=O)NNC(=O)COc4ccccc4Cl)CC3)c2c1C	32	i	i	i	i	i
CC(C)CN1CCC1(C)C(=O)Nc1cc(-c2ccccc2)nn1C (stereo not drawn)	i	i	i	i	i	i
Cc1ccc(OCC(=O)Nc2ccc(N3CCN(C(=O)c4ccco4)CC3)cc2)cc1C	i	15	i	i	i	i
O=C(Nc1cccc(S(=O)(=O)N2CCCC2)c1)c1cccc(S(=O)(=O)N2CCOCC2)c1	29	i	i	i	i	i
CCN(CC#CCC(O)(c1ccccc1)C1CCCC1)C(C)C (stereo not drawn)	99	i	i	i	i	i
CCOc1cc(S(=O)(=O)N2CCN(C(=O)c3ccco3)CC2)ccc1F	i	i	i	i	i	i
CC(C)(C)n1nnnc1C(c1cccs1)N(Cc1cccnc1)Cc1ccco1 (stereo not drawn)	97.5	i	i	i	i	i
CCOC(=O)c1[nH]c2c(c1C)C(=O)CC(c1ccc(F)cc1)C2 (stereo not drawn)	i	i	i	i	i	34.3
O=C(Nc1cc(F)c(Br)cc1F)c1ccc(Cl)cc1	39	i	i	i	i	i
CCN(CC)c1ccc(CN2CCCCCC2)cc1	i	i	i	i	i	i
O=C(c1ccc([N+](=O)[O-])s1)N1CCN(c2ccc(C(F)(F)F)cn2)CC1	i	i	i	i	i	i
